Experimental data from PubChem BioAssay AID1159580 (chemical genetic matrix, 2015).
Where “and” joins values, the source holds several entries; their conditions need not be identical. Identical values can stand only once. The campaign covered roughly 5,500 compounds. About 2,000 (36%) were called active. About 18% were inconclusive and are not listed. No stated cut-off is given here; in the data, active means normalized growth mostly below about 0.91 (no sharp cut-off); inconclusive means no clear call, values can overlap the other calls; inactive means mostly above about 0.92. This is one part of the list.

Assay: chemical genetic growth profiling, strain panel (AID 1159580);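 further: tested at 20 µM; growth read once vehicle control cultures reached saturation at 30 °C; 1 = growth at the plate median or of vehicle wells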
Settings: S. cerevisiae deletion strains, growth OD

Measured: normalized growth

CO[C@H]1C[C@H](O[C@H]2[C@H](C)[C@@H](OC3O[C@H](C)C[C@H](N(C)C)[C@H]3O)[C@@H](C)C[C@]3(CO3)C(=O)[C@H](C)[C@@H](O)[C@@H](C)[C@@H](C)OC(=O)[C@@H]2C)O[C@@H](C)[C@@H]1O (some centres not stated)
inactive: locus YAL013W, strain DEP1, stronger effect = lower value 1.01 | locus YAL021C, strain ccr4, stronger effect = lower value 1.03 | locus YAL026C, strain drs2, stronger effect = lower value 0.991 | locus YAL030W, strain snc1, stronger effect = lower value 1.01 | locus YBL061C, strain skt5, stronger effect = lower value 1 | locus YBR009C, strain hhf1, stronger effect = lower value 0.96 | locus YBR021W, strain FUR4, stronger effect = lower value 0.994 | locus YBR023C, strain chs3, stronger effect = lower value 1.02 | locus YBR171W, strain sec66, stronger effect = lower value 0.996 | locus YBR229C, strain ROT2, stronger effect = lower value 1.02 | locus YBR231C, strain swc5, stronger effect = lower value 1.02 | locus YBR279W, strain paf1, stronger effect = lower value 1.01 | locus YCL011C, strain gbp2, stronger effect = lower value 0.998 | locus YCL016C, strain dcc1, stronger effect = lower value 1.02 | locus YCL029C, strain bik1, stronger effect = lower value 1 | locus YCL061C, strain MRC1, stronger effect = lower value 1.02 | locus YCL069W, strain vba3, stronger effect = lower value 1 | locus YCR088W, strain abp1, stronger effect = lower value 1.01 | locus YDL005C, strain med2, stronger effect = lower value 1.02 | locus YDL035C, strain GPR1, stronger effect = lower value 1.01 | locus YDL040C, strain nat1, stronger effect = lower value 1.01 | locus YDL074C, strain BRE1, stronger effect = lower value 1.02 | locus YDL101C, strain DUN1, stronger effect = lower value 1.02 | locus YDL134C, strain PPH21, stronger effect = lower value 1.01 | locus YDL185W, strain tfp1, stronger effect = lower value 1.01 | locus YDL192W, strain arf1, stronger effect = lower value 1.01 | locus YDR001C, strain nth1, stronger effect = lower value 1 | locus YDR069C, strain doa4, stronger effect = lower value 1.03 | locus YDR101C, strain arx1, stronger effect = lower value 1 | locus YDR137W, strain rgp1, stronger effect = lower value 0.998 | locus YDR150W, strain NUM1, stronger effect = lower value 1 | locus YDR159W, strain sac3, stronger effect = lower value 0.994 | locus YDR162C, strain NBP2, stronger effect = lower value 1.01 | locus YDR195W, strain ref2 1.01 | locus YDR297W, strain sur2, stronger effect = lower value 1.01 | locus YDR318W, strain mcm21, stronger effect = lower value 1.01 | locus YDR334W, strain swr1, stronger effect = lower value 0.995 | locus YDR335W, strain msn5, stronger effect = lower value 0.998 | locus YDR388W, stronger effect = lower value 0.991 | locus YDR392W, strain spt3, stronger effect = lower value 0.945 | locus YDR502C, strain sam2, stronger effect = lower value 1.02 | locus YEL003W, strain gim4, stronger effect = lower value 0.987 | locus YEL037C, strain rad23, stronger effect = lower value 0.994 | locus YEL061C, strain CIN8 (second series), stronger effect = lower value 0.999 | locus YEL061C, strain CIN8, stronger effect = lower value 1 | locus YER015W, strain faa2, stronger effect = lower value 0.992 | locus YER016W, strain bim1, stronger effect = lower value 1.02 | locus YER110C, stronger effect = lower value 0.986 | locus YER111C, strain swi4, stronger effect = lower value 1 | locus YER155C, strain BEM2 (second series), stronger effect = lower value 1.02 | locus YER155C, strain BEM2, stronger effect = lower value 1 | locus YER167W, strain BCK2, stronger effect = lower value 1.01 | locus YFR010W, strain ubp6, stronger effect = lower value 0.988 | locus YGL078C, strain dbp3, stronger effect = lower value 1 | locus YGL086W, strain mad1, stronger effect = lower value 0.995 | locus YGL167C, strain pmr1, stronger effect = lower value 0.994 | locus YGL173C, strain kem1, stronger effect = lower value 1 | locus YGL227W, strain vid30, stronger effect = lower value 1.02 | locus YGL240W, strain doc1, stronger effect = lower value 1.03 | locus YGL248W, strain PDE1, stronger effect = lower value 1.02 | locus YGL253W, strain hxk2, stronger effect = lower value 1.02 | locus YGR078C, strain PAC10, stronger effect = lower value 1.02 | locus YGR135W, strain pre9, stronger effect = lower value 1.01 | locus YGR229C, strain SMI1, stronger effect = lower value 1.03 | locus YGR252W, strain gcn5, stronger effect = lower value 1.14 | locus YHR013C, strain ard1, stronger effect = lower value 1.02 | locus YHR027C, strain rpn1, stronger effect = lower value 0.999 | locus YHR030C, strain SLT2, stronger effect = lower value 1.01 | locus YHR079C, strain IRE1 (second series), stronger effect = lower value 0.989 | locus YHR079C, strain IRE1, stronger effect = lower value 1.01 | locus YHR094C, strain hxt1, stronger effect = lower value 0.98 | locus YHR129C, strain ARP1, stronger effect = lower value 0.998 | locus YHR142W, strain chs7, stronger effect = lower value 0.972 | locus YHR200W, strain rpn10, stronger effect = lower value 1.01 | locus YIL066C, strain RNR3, stronger effect = lower value 1.02 | locus YIL073C, strain SPO22, stronger effect = lower value 1.05 | locus YIL125W, strain kgd1, stronger effect = lower value 1 | locus YIR030C, strain dcg1, stronger effect = lower value 0.993 | locus YJL092W, strain hpr5, stronger effect = lower value 1.01 | locus YJL095W, strain BCK1 (second series), stronger effect = lower value 1.01 | locus YJL095W, strain BCK1, stronger effect = lower value 1.03 and 0.995 | locus YJL115W, strain asf1, stronger effect = lower value 0.991 | locus YJL129C, strain trk1, stronger effect = lower value 1 | locus YJL134W, strain LCB3, stronger effect = lower value 1 | locus YJL154C, strain vps35, stronger effect = lower value 1 | locus YJL164C, strain tpk1, stronger effect = lower value 0.982 | locus YJL166W, strain qcr8, stronger effect = lower value 1.03 | locus YJL168C, strain set2, stronger effect = lower value 0.987 | locus YJL187C, strain SWE1 (second series), stronger effect = lower value 1.02 | locus YJL187C, strain SWE1, stronger effect = lower value 1 | locus YJR043C, strain POL32, stronger effect = lower value 1.02 | locus YJR066W, strain TOR1, stronger effect = lower value 0.981
